Test results as given in PubChem BioAssay (NCATS).
Unmarked numbers belong to inactive results. Records with an inconclusive call do not appear. Where a call stands in place of a potency, no number is given. Activity calls are given as the source filed them. Calls follow the shape of the dose curve; as a rule, active = well fitted curve in the direction sought with a large enough effect; inconclusive = small, poorly fitted or top-dose-only effect, or another doubt; inactive = no such curve, though single readings can be large; an effect the other way counts as inactive or inconclusive.

Experiments:
[1] = NCATS anti-infectives library activity on HEK293 viability as a counter-qHTS vs the C. elegans viability qHTS (AID 1745854);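 also: HEK293 cells exposed to compounds for 24 hr before the viability read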
Summary of the method: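 HEK293 cells (1,500/well) exposed 24 hr at 37C to 1:5 titrations, up to 41.7 uM final; counter-screen to a C. elegans viability qHTS. Viability by CellTiter-Glo luminescence after 10 min at room temperature; digitonin as control.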

[2] = Viability counterscreen for antagonist of constitutive androstane receptor (CAR) against the NCATS DSHEA and TCM libraries (AID 1794837);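 also: compound exposure lasted 24 h before viability reading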
Summary of the method: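 Viability was measured by CellTiter-Fluor fluorescence (405/540 nm, 1 hr) in HepG2-CYP2B6-hCAR cells. Cells were co-treated 24 hr with 48 uM CITCO (final), antagonist mode, and test substances.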

[3] = Viability counterscreen for agonist of constitutive androstane receptor (CAR) against the NCATS DSHEA and TCM libraries (AID 1794838)
Summary of the method: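 Cell viability, from CellTiter-Fluor fluorescence (405/540 nm), was scored after a 24 h, 37C exposure of HepG2 cells carrying CYP2B6 reporter and hCAR to test substances in presence of 0.75 uM PK11195.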

[4] = HepG2 viability counterscreen (readout 2: ATP content) against the NCATS DSHEA and TCM libraries (AID 1794840);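 also: HepG2 cells exposed to substances for about 24 h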
Summary of the method: (§1)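 Readout 1: cellular protease activity, GF-AFC substrate (25 uM final, 30 min, fluorescence 380/510 nm). Readout 2: ATP content by CellTiter-Glo luminescence after 30 min at RT. Both follow ~24 h exposure of HepG2 cells (1,000/well) to substances.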

[5] = HepG2 viability counterscreen (readout 1: protease activity) against the NCATS DSHEA and TCM libraries (AID 1794841);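 also: cells exposed to compounds for about 24 h before the protease read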
Summary of the method: as §1

[6] = target: Cytochrome P450 2D6 (Homo sapiens) (UniProt P10635); assay: qHTS for inhibitors of CYP2D6 against the NCATS DSHEA and TCM libraries (AID 1919972)
Summary of the method: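 Luminescent P450-Glo read-out of CYP2D6 turnover of a luciferin substrate after NADPH-driven reaction of 30-45 min at room temperature. Compounds were first preincubated 15 min with enzyme at titrated concentrations; quinidine was the intraplate control.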

[7] = target: Cytochrome P450 2C9 (Homo sapiens) (UniProt P11712); assay: qHTS for inhibitors of CYP2C9 against the NCATS DSHEA and TCM libraries (AID 1919973); also: potency is read from the fitted curve at half-maximal effect
Summary of the method: (§2)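 Luminescent P450-Glo format: compounds preincubated 15 min with enzyme and luciferin substrate, reaction run 30-45 min after NADPH regeneration solution. Intraplate controls: ketoconazole for CYP3A4 and CYP2C19, sulfaphenazole for CYP2C9.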

[8] = target: Cytochrome P450 2C19 (Homo sapiens) (UniProt P33261); assay: qHTS for inhibitors of CYP2C19 against the NCATS DSHEA and TCM libraries (AID 1919974);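 also: luminescence from luciferin released by CYP2C19 oxidation of a pro-luciferin substrate; potency is read from the fitted curve at half-maximal effect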
Summary of the method: as §2

[9] = KB-3-1 P-gp reporter qHTS against the NCATS DSHEA and TCM libraries (AID 1919975)
Summary of the method: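 Cell viability by CellTiter-Glo luminescence following ~72 h compound exposure (concentration-response). Uses parental, non-P-gp-overexpressing KB-3-1 line, 500 cells/well in DMEM/10% FBS, attached ~4 h before dosing.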

[10] = qHTS Counterscreen for compound interference against the NCATS DSHEA and TCM libraries (AID 1919978); details: firefly luciferase detection reagent interference, luminescence;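 also: compounds preincubated with 1 µM D-luciferin or buffer before detection reagent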
Summary of the method: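 With 1 uM D-luciferin or phosphate buffer only, compounds at final 19.5 nM–39.8 uM were incubated for 15 min at room temperature. Luciferase detection reagent was then added, and luminescence was measured after a further 30 min at room temperature.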

[11] = Dual reporter qHTS for agonist of Pregnane X Receptor (hPXR) against the NCATS DSHEA and TCM libraries: Fluorescence readout (AID 1920058)
Summary of the method: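 hPXR-Luc HepG2 cells, 2000/well in charcoal-stripped serum, attached 5 h, dosed for ~24 h at 37 °C. Fluorescence read is CellTiter-Fluor viability (Ex/Em 405/540 nm); rifampicin positive, tetraoctyl ammonium bromide (92 µM) cytotoxicity controls.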

[12] = target: Nuclear receptor subfamily 1 group I member 2 (Homo sapiens) (UniProt O75469); assay: Dual reporter qHTS for agonist of Pregnane X Receptor (hPXR) against the NCATS DSHEA and TCM libraries: Luminescence readout (AID 1920059)
Summary of the method: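 hPXR-LucHepG2 cells in phenol red-free DMEM with 5% charcoal-stripped FBS, 2000 cells/well, attached 5 h, then exposed 24 h at 37C to compounds; rifampicin as positive agonist control (2.8 nM–92 uM). Luciferase luminescence read.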

[13] = target: Nuclear receptor subfamily 1 group I member 2 (Homo sapiens) (UniProt O75469); assay: Dual reporter qHTS for antagonist of Pregnane X Receptor (hPXR) against the NCATS DSHEA and TCM libraries: Luminescence Readout (AID 1920060);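 also: HepG2 cells carrying hPXR luciferase reporter stimulated with rifampicin at 2 µM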
Summary of the method: (§3)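 HepG2 hPXR-Luc, 2000 cells/well, charcoal-stripped FBS medium; 5 h attach; RIF 2 uM final; 24 h 37C/5% CO2; CellTiter-Fluor 1 h, fluor 405/540; ONE-Glo 30 min RT, lum.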

[14] = Dual reporter qHTS for antagonist of Pregnane X Receptor (hPXR) against the NCATS DSHEA and TCM libraries: Fluorescence Readout (AID 1920061)
Summary of the method: as §3

[15] = target: Glutathione peroxidase 1 (Homo sapiens) (UniProt P07203); assay: Primary qHTS Assay for Inhibitors of Recombinant Selenoprotein Glutathione Peroxidase 1 (GPX1) (AID 1845191); also: nearly all actives have a fitted effect of over 65% in size
Summary of the method: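 Recombinant GPX1 (10 nM final) was preincubated with compound for 30 min at room temperature, then reacted with 1 mM GSH, 0.5 mM CHP, 0.5 mM NADPH and 100 nM glutathione reductase; NADPH fluorescence (340/450 nm) was read at 0 and 15 min.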

[16] = target: Phospholipid hydroperoxide glutathione peroxidase GPX4 (Homo sapiens) (UniProt P36969); assay: Primary qHTS Assay for Inhibitors of Recombinant Selenoprotein Glutathione Peroxidase 4 (GPX4) (AID 1845192); also: nearly all actives have a fitted effect of over 65% in size; as to activity change, negative = inhibition: series mostly up to about 50 µM
Summary of the method: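 GR-coupled readout: 100 nM GR, 1 mM GSH, 0.5 mM NADPH; NADPH fluorescence (ex 340/em 450 nm) read at t=0 and after 15 min RT. GPX4 200 nM, preincubated 30 min with compound; substrate 0.5 mM CHP.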

[17] = target: Nuclear receptor subfamily 1 group I member 3 (Homo sapiens) (UniProt Q14994); assay: Primary qHTS for agonist of constitutive androstane receptor (CAR) against the NCATS DSHEA and TCM libraries (AID 1794839);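 also: HepG2 cells expressing human CAR with a CYP2B6 reporter plus PK11195 antagonist; luciferase reporter luminescence read with ONE-Glo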
Summary of the method: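 Agonist mode in presence of hCAR antagonist PK11195 (0.75 µM final): test substances, 24 h, 37 °C, on HepG2-CYP2B6-hCAR cells. Same-well readouts: fluorescence viability, then ONE-Glo luminescence; CITCO as reference agonist.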

[18] = target: Cytochrome P450 3A4 (Homo sapiens) (UniProt P08684); assay: qHTS for inhibitors of CYP3A4 against the NCATS DSHEA and TCM libraries (AID 1919971);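 also: inhibition lowers luminescence from luciferin made by CYP3A4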
Summary of the method: as §2

[19] = target: Cytochrome P450 1A2 (Homo sapiens) (UniProt P05177); assay: qHTS for inhibitors of CYPIA2 against the NCATS DSHEA and TCM libraries (AID 1919976);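 also: light from luciferin formed by CYP1A2 from a pro-luciferin substrate; series mostly up to about 37 µM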
Summary of the method: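 Human CYP1A2 with pro-luciferin substrate (typically 100 mM KPO4), 15 min preincubation with compound, then 1x NADPH regeneration for 30-45 min at room temperature in the dark. Luciferin quantified by luciferase luminescence; furafylline intraplate control.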

Nuclear receptor subfamily 1 group I member 2 (Homo sapiens), sequence (O75469 whole entry, looked up): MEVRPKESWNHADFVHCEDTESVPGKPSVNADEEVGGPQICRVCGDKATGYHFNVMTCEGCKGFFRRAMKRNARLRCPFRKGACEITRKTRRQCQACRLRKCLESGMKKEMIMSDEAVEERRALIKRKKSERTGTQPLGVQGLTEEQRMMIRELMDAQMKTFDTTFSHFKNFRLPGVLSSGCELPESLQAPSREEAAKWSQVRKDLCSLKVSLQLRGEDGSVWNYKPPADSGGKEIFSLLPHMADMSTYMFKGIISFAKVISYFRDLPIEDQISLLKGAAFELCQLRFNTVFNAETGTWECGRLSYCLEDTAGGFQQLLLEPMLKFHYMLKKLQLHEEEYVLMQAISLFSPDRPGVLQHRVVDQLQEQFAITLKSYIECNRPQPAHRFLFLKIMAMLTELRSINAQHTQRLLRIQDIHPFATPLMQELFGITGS
Phospholipid hydroperoxide glutathione peroxidase GPX4 (Homo sapiens), sequence (P36969 whole entry, looked up): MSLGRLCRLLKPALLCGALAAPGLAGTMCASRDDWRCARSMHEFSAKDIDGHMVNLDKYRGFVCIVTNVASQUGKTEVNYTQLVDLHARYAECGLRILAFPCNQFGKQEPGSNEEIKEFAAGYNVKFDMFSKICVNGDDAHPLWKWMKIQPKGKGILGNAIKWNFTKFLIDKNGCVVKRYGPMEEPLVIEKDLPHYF
Glutathione peroxidase 1 (Homo sapiens), sequence (P07203 whole entry, looked up): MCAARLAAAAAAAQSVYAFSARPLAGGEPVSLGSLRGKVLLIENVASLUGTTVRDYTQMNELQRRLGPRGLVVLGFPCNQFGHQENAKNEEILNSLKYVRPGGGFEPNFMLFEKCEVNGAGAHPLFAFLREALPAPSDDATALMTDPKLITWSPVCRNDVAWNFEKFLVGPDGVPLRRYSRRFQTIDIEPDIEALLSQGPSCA
Cytochrome P450 2D6 (Homo sapiens), sequence (P10635 whole entry, looked up): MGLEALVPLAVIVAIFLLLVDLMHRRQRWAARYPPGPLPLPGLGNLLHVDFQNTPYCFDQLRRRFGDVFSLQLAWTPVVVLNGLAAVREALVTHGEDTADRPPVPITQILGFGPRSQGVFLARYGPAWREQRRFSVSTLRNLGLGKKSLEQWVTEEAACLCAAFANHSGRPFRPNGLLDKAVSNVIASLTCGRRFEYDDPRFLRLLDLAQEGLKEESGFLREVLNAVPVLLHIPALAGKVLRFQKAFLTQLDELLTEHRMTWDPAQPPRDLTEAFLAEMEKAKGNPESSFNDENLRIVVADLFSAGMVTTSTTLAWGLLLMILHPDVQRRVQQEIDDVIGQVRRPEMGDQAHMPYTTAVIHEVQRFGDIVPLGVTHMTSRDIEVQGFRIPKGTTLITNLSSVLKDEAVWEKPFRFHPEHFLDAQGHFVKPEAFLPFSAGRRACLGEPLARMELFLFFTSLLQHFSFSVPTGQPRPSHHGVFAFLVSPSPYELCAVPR
Cytochrome P450 2C9 (Homo sapiens), sequence (P11712 whole entry, looked up): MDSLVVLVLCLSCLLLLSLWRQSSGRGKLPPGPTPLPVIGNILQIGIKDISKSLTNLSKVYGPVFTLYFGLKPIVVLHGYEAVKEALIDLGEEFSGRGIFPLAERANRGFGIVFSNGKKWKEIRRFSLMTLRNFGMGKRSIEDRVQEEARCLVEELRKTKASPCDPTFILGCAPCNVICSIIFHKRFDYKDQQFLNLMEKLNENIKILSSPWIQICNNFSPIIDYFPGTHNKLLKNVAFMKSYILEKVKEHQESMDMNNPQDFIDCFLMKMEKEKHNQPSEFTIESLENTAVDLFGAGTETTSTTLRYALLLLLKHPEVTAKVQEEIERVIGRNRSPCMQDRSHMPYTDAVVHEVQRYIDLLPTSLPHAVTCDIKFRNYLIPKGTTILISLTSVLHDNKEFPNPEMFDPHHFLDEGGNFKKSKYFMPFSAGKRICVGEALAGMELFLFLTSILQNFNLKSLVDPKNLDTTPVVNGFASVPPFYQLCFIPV
Cytochrome P450 1A2 (Homo sapiens), sequence (P05177 whole entry, looked up): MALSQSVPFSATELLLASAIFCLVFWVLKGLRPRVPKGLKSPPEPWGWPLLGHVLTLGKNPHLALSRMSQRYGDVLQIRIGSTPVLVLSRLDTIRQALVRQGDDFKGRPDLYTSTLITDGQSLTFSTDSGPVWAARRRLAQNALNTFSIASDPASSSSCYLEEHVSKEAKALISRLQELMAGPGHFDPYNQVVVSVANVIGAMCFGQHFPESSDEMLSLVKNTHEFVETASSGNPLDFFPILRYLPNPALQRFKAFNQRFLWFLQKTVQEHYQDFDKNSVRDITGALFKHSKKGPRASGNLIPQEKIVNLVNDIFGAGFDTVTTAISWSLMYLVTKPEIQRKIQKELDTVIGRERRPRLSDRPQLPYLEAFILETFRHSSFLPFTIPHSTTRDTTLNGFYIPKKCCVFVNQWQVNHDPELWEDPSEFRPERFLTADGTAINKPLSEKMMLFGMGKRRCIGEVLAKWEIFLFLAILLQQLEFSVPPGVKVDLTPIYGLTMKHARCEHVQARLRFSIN
Cytochrome P450 3A4 (Homo sapiens), sequence (P08684 whole entry, looked up): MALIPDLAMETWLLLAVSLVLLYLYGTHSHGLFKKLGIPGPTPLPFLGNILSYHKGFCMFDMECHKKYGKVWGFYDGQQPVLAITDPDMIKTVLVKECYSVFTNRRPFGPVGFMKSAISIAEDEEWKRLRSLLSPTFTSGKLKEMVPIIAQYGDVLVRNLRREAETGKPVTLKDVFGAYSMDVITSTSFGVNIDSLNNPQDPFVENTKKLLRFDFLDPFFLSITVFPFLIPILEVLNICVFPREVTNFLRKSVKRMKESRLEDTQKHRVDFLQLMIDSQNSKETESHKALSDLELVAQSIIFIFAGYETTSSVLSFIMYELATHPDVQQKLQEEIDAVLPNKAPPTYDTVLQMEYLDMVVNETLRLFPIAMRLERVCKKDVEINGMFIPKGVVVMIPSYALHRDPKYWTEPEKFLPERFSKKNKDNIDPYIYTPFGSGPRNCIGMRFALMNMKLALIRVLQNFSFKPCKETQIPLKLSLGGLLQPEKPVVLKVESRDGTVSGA
Cytochrome P450 2C19 (Homo sapiens), sequence (P33261 whole entry, looked up): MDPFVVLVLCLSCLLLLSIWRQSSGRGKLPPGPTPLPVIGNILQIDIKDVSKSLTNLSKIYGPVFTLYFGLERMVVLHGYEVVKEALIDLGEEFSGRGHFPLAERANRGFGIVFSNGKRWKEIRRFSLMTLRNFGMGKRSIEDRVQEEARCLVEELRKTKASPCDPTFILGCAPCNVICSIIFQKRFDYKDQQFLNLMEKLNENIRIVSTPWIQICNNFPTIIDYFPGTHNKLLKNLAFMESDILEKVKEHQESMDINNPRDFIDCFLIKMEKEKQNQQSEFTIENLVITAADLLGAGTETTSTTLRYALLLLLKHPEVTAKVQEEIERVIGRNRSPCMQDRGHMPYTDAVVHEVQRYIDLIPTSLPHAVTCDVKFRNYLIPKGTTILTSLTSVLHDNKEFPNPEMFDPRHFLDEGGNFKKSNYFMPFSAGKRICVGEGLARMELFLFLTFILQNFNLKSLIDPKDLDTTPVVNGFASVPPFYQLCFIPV
Nuclear receptor subfamily 1 group I member 3 (Homo sapiens), sequence (Q14994 whole entry, looked up): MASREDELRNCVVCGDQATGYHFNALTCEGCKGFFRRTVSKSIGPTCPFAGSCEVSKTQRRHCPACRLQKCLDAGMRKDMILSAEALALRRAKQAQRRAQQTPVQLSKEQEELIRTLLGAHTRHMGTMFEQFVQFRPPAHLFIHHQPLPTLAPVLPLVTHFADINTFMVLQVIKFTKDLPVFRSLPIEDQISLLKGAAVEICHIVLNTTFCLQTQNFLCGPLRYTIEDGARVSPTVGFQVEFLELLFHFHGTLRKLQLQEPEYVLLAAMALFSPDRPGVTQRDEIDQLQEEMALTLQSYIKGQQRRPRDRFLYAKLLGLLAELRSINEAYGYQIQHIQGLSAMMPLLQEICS

O=c1c(O[C@@H]2O[C@H](CO)[C@H](O)[C@H](O)[C@H]2O)c(-c2ccc(O)c(O)c2)oc2cc(O)cc(O)c12
Potency [1]: inactive
outcome [2]: inactive
outcome [3]: inactive
outcome [4]: inactive
outcome [5]: inactive
Potency [6]: inactive
Potency [7]: 7.94 µM (active)
Potency [8]: 3.55 µM (active)
outcome [9]: inactive
max response [10]: 1.88%
outcome [11]: inactive
Potency [12]: inactive
outcome [13]: inactive
outcome [14]: inactive

O=C(O)CCCN1CCC(O[C@@H](c2ccc(Cl)cc2)c2ccccn2)CC1
Potency [1]: inactive
Potency [15]: inactive
Potency [16]: inactive

CCC(CC)[C@H](NC(C)=O)[C@@H]1[C@H](O)[C@@H](C(=O)O)C[C@H]1N=C(N)N
activity change, negative = cytotoxicity [1]: -6.87% [at 0.334 µM]
activity, negative = inhibition [15]: -7.9% [at 0.4 µM]
activity change, negative = inhibition [16]: -9.13% [at 0.409 µM]

O=C(/C=C/c1ccc(O)c(O)c1)O[C@H]1[C@H](O)C[C@](O)(C(=O)O)C[C@H]1OC(=O)/C=C/c1ccc(O)c(O)c1
Potency [1]: inactive
outcome [2]: inactive
outcome [3]: inactive
Potency [17]: inactive
outcome [5]: inactive
Potency [18]: inactive
Potency [6]: inactive
Potency [7]: 15.8 µM (active)
outcome [9]: inactive
Potency [19]: inactive
max response [10]: -1.54%
outcome [11]: inactive
Potency [12]: inactive
outcome [13]: inactive
outcome [14]: inactive
